Test results from PubChem BioAssay (NCATS).
Values joined by “and” are separate entries in the source; they are usually repeats but may differ in a detail not shown here. Equal entries are not always repeated. Results filed as inconclusive are left out. Active and inactive are the calls of the source. Unless noted, calls come from the whole dose curve; as a rule, active = well fitted curve in the direction sought with a large enough effect; inconclusive = small, poorly fitted or top-dose-only effect, or another doubt; inactive = no such curve, though single readings can be large; an effect the other way counts as inactive or inconclusive.

Assays:
[1] = qHTS assay for small molecule disruptors of the mitochondrial membrane potential - 5 hr assay (AID 651755; calls by dose curve; note: % is set by controls: 0 for no effect and ±100 for the full control effect; nearly all actives have a fitted effect of over 40% in size)
In short: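 HepG2 cells, attached overnight at 37C, were exposed to compound or DMSO for 5 hr at 37C, 5% CO2. Mito-MPS dye was then added for 30 min, and fluorescence read at 490/535 nm (monomers) and 540/590 nm (aggregates).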

[2] = target: Tumor necrosis factor (Homo sapiens) (UniProt P01375); test: qHTS assay to identify small molecules that stimulate Tumor Necrosis Factor-alpha (TNF-alpha) secretion (AID 651757; active = well fitted curve in the direction sought with a large enough effect in the signal ratio; the % refers to the signal ratio; note: 0% is about no effect)
In short: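 THP-1 cells were exposed to compounds for 17 hrs at 37 C, after which secreted TNF-alpha was measured by homogeneous HTRF (TR-FRET) using cryptate- and XL665-labeled anti-TNF-alpha antibodies, read after 3 hr at room temperature.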

[3] = qHTS assay for environmental chemicals that activate the Aryl hydrocarbon Receptor (AhR) signaling pathway (AID 651777); details: 1A2-DRE human hepatoma cells, luciferase, 24 h; activation: hits give high values; note: % of control where 0% means no effect; nearly all actives have a fitted effect of over 15% in size
In short: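 Luminescence (One-Glo, 30 min, room temperature) reports AhR-driven luciferase in stably transfected human hepatoma cells bearing DRE and CYP1A2 promoter. Cells (1,200/well) were treated with compound for 24 hr at 37 C in qHTS format.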

[4] = target: Peroxisome proliferator-activated receptor alpha (Homo sapiens) (UniProt Q07869); test: qHTS assay for small molecule agonists of the peroxisome proliferator-activated receptor alpha (PPARalpha) signaling pathway (AID 651778); details: PathHunter PPARalpha complementation, chemiluminescence, 6 h; hits give high values; note: % of control where 0% means no effect
In short: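 Cells plated at 2,000/well and held overnight at 37 C, 5% CO2, then compound added by pin tool for 6 hr; after PathHunter detection reagent and 60 min at room temperature, chemiluminescence from enzyme complementation was read.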

[5] = target: Nuclear receptor ROR-gamma (Homo sapiens) (UniProt P51449); test: qHTS assay for small molecule antagonists of the retinoid-related orphan receptor gamma (ROR-gamma) signaling pathway (AID 651802); note: series mostly up to about 92 µM; % is set by controls: 0 for no effect and ±100 for the full control effect; nearly all actives have a fitted effect of over 60% in size
In short: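 CHO cells carrying TET-inducible ROR-gamma and an ROR response element–luciferase reporter were exposed to compound, then induced with doxycycline. After 16hr at 37C, luminescence was read; lower signal indicates antagonism.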

[6] = qHTS assay for small molecule agonists of the antioxidant response element (ARE) signaling pathway measured by Nrf2-dependant transcriptional activity (AID 720636; active = well fitted curve in the direction sought with a large enough effect in the repeat runs; an effect the other way counts as inactive or inconclusive; note: % of control where 0% means no effect)
In short: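 Nrf2-dependent transcription read as ONE-Glo luciferase signal from ARE-luc HepG2 reporter cells after 16 hr compound treatment at 37 C, 5% CO2, in assay medium with 1% dialyzed FBS.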

[7] = qHTS assay for small molecule antagonists of the retinoid-related orphan receptor gamma (ROR-gamma) signaling pathway - cell viability counter screen (AID 720652; active = well fitted curve in the direction sought with a large enough effect in the repeat runs; an effect the other way counts as inactive or inconclusive;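 note: series mostly up to about 92 µM; compound exposure lasted 16 hr before ATP read; % is set by controls: 0 for no effect and ±100 for the full control effect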)
In short: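 Counter screen in CHO cells carrying TET-inducible ROR-gamma and an ROR response element-luciferase reporter; cells plated 5 hr, compound pinned, doxycycline added, then 16 hr at 37 C. Viability read as intracellular ATP by CellTiter-Glo luminescence.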

[8] = qHTS assay for small molecule agonists of the antioxidant response element (ARE) signaling pathway measured by Nrf2-dependant transcriptional activity - cell viability counter screen (AID 720653; active = well fitted curve in the direction sought with a large enough effect in the repeat runs; an effect the other way counts as inactive or inconclusive; note: % is set by controls: 0 for no effect and ±100 for the full control effect); details: ARE-bla HepG2 viability, CellTiter-Glo ATP luminescence, 16 h; hits give low values
In short: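 ARE-bla HepG2 cells (2,000/well) rested 5 hrs at 37C/5% CO2, then exposed to compounds in DMSO for 16 hrs. Viability was read in the same wells as intracellular ATP by luminescence, 30 min at room temperature after reagent addition.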

[9] = qHTS assay for cell viability of HEK293 cells (AID 743288); details: ATP luminescence (CellTiter-Glo), 18 h, hits give low values; note: % is set by controls: 0 for no effect and ±100 for the full control effect; nearly all actives have a fitted effect of over 50% in size
In short: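 Parental HEK293 cells, 2,000 per well, preincubated at least 5 h at 37 C, then exposed to compounds in DMSO for 18 h at 37 C. Viability by CellTiter-Glo ATP luminescence after 30 min at room temperature.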

Chain of Nuclear receptor ROR-gamma (Homo sapiens) (P51449 whole entry, looked up): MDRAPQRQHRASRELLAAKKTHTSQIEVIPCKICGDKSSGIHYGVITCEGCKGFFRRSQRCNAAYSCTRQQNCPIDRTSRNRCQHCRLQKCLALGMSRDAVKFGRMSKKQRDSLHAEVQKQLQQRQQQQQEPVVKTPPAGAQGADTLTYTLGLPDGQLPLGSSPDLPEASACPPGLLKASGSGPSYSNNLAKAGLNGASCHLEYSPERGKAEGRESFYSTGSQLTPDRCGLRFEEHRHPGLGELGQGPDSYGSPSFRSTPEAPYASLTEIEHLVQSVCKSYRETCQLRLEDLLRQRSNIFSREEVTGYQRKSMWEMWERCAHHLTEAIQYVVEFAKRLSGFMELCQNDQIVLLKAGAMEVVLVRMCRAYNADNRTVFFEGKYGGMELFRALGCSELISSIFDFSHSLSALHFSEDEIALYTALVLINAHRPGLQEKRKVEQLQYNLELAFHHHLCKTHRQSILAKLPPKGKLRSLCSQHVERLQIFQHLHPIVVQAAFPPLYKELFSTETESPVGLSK
Chain of Tumor necrosis factor (Homo sapiens) (P01375 whole entry, looked up): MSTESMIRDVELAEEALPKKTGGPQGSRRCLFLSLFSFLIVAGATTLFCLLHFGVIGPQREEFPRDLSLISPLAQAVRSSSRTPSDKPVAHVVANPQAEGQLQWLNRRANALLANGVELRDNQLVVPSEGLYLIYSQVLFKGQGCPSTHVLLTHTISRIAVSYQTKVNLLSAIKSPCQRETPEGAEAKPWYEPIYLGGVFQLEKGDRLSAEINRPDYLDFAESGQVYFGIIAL
Chain of Peroxisome proliferator-activated receptor alpha (Homo sapiens) (Q07869 whole entry, looked up): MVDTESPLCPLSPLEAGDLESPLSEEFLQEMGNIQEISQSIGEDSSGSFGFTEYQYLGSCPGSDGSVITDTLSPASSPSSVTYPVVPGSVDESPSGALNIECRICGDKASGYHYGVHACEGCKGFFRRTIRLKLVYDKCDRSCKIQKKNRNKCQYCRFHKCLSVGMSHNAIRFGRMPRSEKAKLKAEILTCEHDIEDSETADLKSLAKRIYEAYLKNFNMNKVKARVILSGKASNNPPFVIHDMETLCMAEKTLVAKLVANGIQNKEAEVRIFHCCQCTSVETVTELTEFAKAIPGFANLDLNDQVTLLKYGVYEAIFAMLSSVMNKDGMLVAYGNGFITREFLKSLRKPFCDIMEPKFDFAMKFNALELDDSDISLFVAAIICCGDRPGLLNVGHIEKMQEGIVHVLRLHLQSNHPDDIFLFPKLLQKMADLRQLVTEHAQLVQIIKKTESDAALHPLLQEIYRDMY

C1COC1
inactive: Potency [1] | Potency [2] | activation [3] -0.727% | max response [4] 0.481% | Potency [5] | outcome [6] | Potency [7] | max response [8] -0.519% | max response [9] 7.71%

C=CCCCCCCC=C
inactive: Potency [1] | Potency [2] | activation [3] 0.475% | max response [4] 4.13% | Potency [5] | outcome [6] | Potency [7] | max response [8] 5.83% | max response [9] 3%

Cc1ccccc1C(N)=O
inactive: Potency [1] | Potency [2] | activation [3] -0.0237% | max response [4] -0.838% | Potency [5] | outcome [6] | Potency [7] | max response [9] 10.1%

C(=C/c1ccccc1)/c1ccccc1
inactive: Potency [1] | Potency [2] | activation [3] 1.55% | max response [4] 5.49% | Potency [5] | outcome [6] | Potency [7] | max response [8] 5.32% | max response [9] -10.3%

Nc1cccc(S(=O)(=O)O)c1
inactive: Potency [1] | Potency [2] | activation [3] -0.739% | max response [4] -1.84% | Potency [5] | outcome [6] | Potency [7] | max response [8] 8.17% | max response [9] 0.367%

CC(C)C(C)C
inactive: Potency [1] | Potency [2] | activation [3] 1.04% | max response [4] -4.01% | Potency [5] | outcome [6] | Potency [7] | max response [8] -1.72% | max response [9] 2.97%

CCC(C)(C)OC
inactive: Potency [1] | Potency [2] | activation [3] 0.579% | max response [4] -8.98% | Potency [5] | outcome [6] | Potency [7] | max response [8] -14.5% | max response [9] -19.7%

C=C(C)C(=O)OC
inactive: Potency [1] | Potency [2] | activation [3] 0.279% | max response [4] 0.595% | Potency [5] | outcome [6] | Potency [7] | max response [8] 4.29% | max response [9] 0.0882%

CCCCC(C=O)CC (stereo unspecified)
inactive: Potency [1] | Potency [2] | activation [3] 0.316% | max response [4] -5.44% | Potency [5] | outcome [6] | Potency [7] | max response [8] 4.13% | max response [9] -9.34%

c1ccc(Nc2ccccc2)cc1
inactive: Potency [1] | Potency [2] | activation [3] 0.217% and 3.92% | max response [4] -3.04% and -2.25% | Potency [5] | outcome [6] | Potency [7] | max response [8] -1.43% and -3.7% | max response [9] -6.24% and -7.97%

O=[N+]([O-])c1cc(C(F)(F)F)ccc1Cl
inactive: Potency [1] | Potency [2] | activation [3] 1.14% | max response [4] 0.399% | Potency [5] | outcome [6] | Potency [7] | max response [8] -6.2% | max response [9] -0.584%

CC(=O)CC(C)C
inactive: Potency [1] | Potency [2] | activation [3] -0.041% | max response [4] -2.67% | Potency [5] | outcome [6] | Potency [7] | max response [8] 4.78% | max response [9] -6.25%

O=[N+]([O-])c1c(Cl)cc(Cl)cc1Cl
inactive: Potency [1] | Potency [2] | activation [3] 0.0842% | max response [4] 0.895% | Potency [5] | outcome [6] | Potency [7] | max response [8] -2.01% | max response [9] 8.66%

NCCCCCCN
inactive: Potency [1] | Potency [2] | activation [3] 0.0666% | max response [4] -4.8% | Potency [5] | outcome [6] | Potency [7] | max response [8] -0.206% | max response [9] 10.3%

C=CCn1c(=O)n(CC=C)c(=O)n(CC=C)c1=O
inactive: Potency [1] | Potency [2] | activation [3] 0.438% | max response [4] -0.851% | Potency [5] | outcome [6] | Potency [7] | max response [8] -13.5% | max response [9] 8.26%

CCCCCCC(=O)O
inactive: Potency [1] | Potency [2] | activation [3] 0.903% | max response [4] 14.5% | Potency [5] | outcome [6] | Potency [7] | max response [8] -2.08% | max response [9] -7.36%

O=C(O)CNC(=O)c1ccc([N+](=O)[O-])cc1
inactive: Potency [1] | Potency [2] | activation [3] 0.908% | max response [4] -1.61% | outcome [6] | Potency [7] | max response [8] 1.63% | max response [9] -4.53%

Nc1cc([N+](=O)[O-])ccc1C(=O)O
inactive: Potency [1] | Potency [2] | activation [3] 3.7% and 3.8% | Potency [5] | outcome [6] | Potency [7] | max response [8] -7.64% and 3.66% | max response [9] -6.72% and -9.32%

CNc1ccc([N+](=O)[O-])cc1
inactive: Potency [1] | Potency [2] | activation [3] 1.91% | max response [4] -2.03% | Potency [5] | outcome [6] | max response [8] 5.65% | max response [9] 0.311%

O=[N+]([O-])c1ccc(NCCO)c(OCCO)c1
inactive: Potency [1] | Potency [2] | activation [3] 0.85% | max response [4] -4.01% | outcome [6] | Potency [7] | max response [8] 6.98% | max response [9] -2.57%

FB(F)F
inactive: Potency [1] | Potency [2] | activation [3] -0.371% | max response [4] -1.82% | outcome [6] | Potency [7] | max response [8] 3.97% | max response [9] -1.64%

CC(C)CO
inactive: Potency [1] | Potency [2] | activation [3] -1.47% | Potency [5] | outcome [6] | Potency [7] | max response [8] -4.27% | max response [9] 4.23%
